Laboratory results reported in PubChem BioAssay (NCATS).
Results filed as inconclusive are left out. Calls of active or inactive are those of the source. Calls come from the whole dose curve; as a rule, active = well fitted curve in the direction sought with a large enough effect; inconclusive = small, poorly fitted or top-dose-only effect, or another doubt; inactive = no such curve, though single readings can be large; an effect the other way counts as inactive or inconclusive.

Key:
[1] = Quantitative High-Throughput drug screen in 47 multiple myeloma cell lines against the NCATS MIPE library collection: MOLP8_DSMZ cell viability assay (AID 1918977); note: nearly all actives have a fitted effect of over 45% in size
In short: (§1)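 500 cells/well per myeloma line exposed to pinned MIPE 4.0 compounds for 48 h at 37 °C, 5% CO2. Viability read as ATP by CellTiter-Glo luminescence, normalised to DMSO-only (100%) and media-only (0%) wells.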

[2] = Quantitative High-Throughput drug screen in 47 multiple myeloma cell lines against the NCATS MIPE library collection: NCIH929_DSMZ cell viability assay (AID 1918978); note: nearly all actives have a fitted effect of over 35% in size
In short: as §1

[3] = Quantitative High-Throughput drug screen in 47 multiple myeloma cell lines against the NCATS MIPE library collection: OCIMY1_PLB cell viability assay (AID 1918979); note: nearly all actives have a fitted effect of over 35% in size; for viability: series mostly up to about 46 µM
In short: as §1

[4] = Quantitative High-Throughput drug screen in 47 multiple myeloma cell lines against the NCATS MIPE library collection: MM1R_ATCC cell viability assay (AID 1918981); note: nearly all actives have a fitted effect of over 35% in size
In short: as §1

[5] = Quantitative High-Throughput drug screen in 47 multiple myeloma cell lines against the NCATS MIPE library collection: LP1_DSMZ cell viability assay (AID 1918982); note: nearly all actives have a fitted effect of over 35% in size
In short: as §1

[6] = Quantitative High-Throughput drug screen in 47 multiple myeloma cell lines against the NCATS MIPE library collection: KMS34_JCRB cell viability assay (AID 1918985); note: nearly all actives have a fitted effect of over 40% in size
In short: as §1

[7] = Quantitative High-Throughput drug screen in 47 multiple myeloma cell lines against the NCATS MIPE library collection: OCIMY7_PLB cell viability assay (AID 1918987); settings: OCI-MY7 myeloma viability, CellTiter-Glo ATP, 48 h; viability (% of DMSO): at 45.8 µM; note: nearly all actives have a fitted effect of over 65% in size; for viability (% of DMSO): series mostly up to about 46 µM
In short: as §1

[8] = Quantitative High-Throughput drug screen in 47 multiple myeloma cell lines against the NCATS MIPE library collection: OPM1_PLB cell viability assay (AID 1918989); note: nearly all actives have a fitted effect of over 40% in size
In short: as §1

[9] = Quantitative High-Throughput drug screen in 47 multiple myeloma cell lines against the NCATS MIPE library collection: XG1_PLB cell viability assay (AID 1919866); note: nearly all actives have a fitted effect of over 35% in size
In short: as §1

[10] = Quantitative High-Throughput drug screen in 47 multiple myeloma cell lines against the NCATS MIPE library collection: VP6_DJ cell viability assay (AID 1919867); note: nearly all actives have a fitted effect of over 40% in size
In short: as §1

[11] = Quantitative High-Throughput drug screen in 47 multiple myeloma cell lines against the NCATS MIPE library collection: PCM6_Riken cell viability assay (AID 1919870); note: nearly all actives have a fitted effect of over 30% in size
In short: as §1

[12] = Quantitative High-Throughput drug screen in 47 multiple myeloma cell lines against the NCATS MIPE library collection: MM1S_ATCC cell viability assay (AID 1918980); note: nearly all actives have a fitted effect of over 45% in size
In short: as §1

[13] = Quantitative High-Throughput drug screen in 47 multiple myeloma cell lines against the NCATS MIPE library collection: L363_DSMZ cell viability assay (AID 1918984); note: nearly all actives have a fitted effect of over 40% in size
In short: as §1

[14] = Quantitative High-Throughput drug screen in 47 multiple myeloma cell lines against the NCATS MIPE library collection: SKMM1_PLB cell viability assay (AID 1919863); settings: SKMM1 myeloma viability, CellTiter-Glo ATP, 48 h; viability: hits give low values; note: nearly all actives have a fitted effect of over 35% in size; for viability: series mostly up to about 46 µM
In short: as §1

[15] = Quantitative High-Throughput drug screen in 47 multiple myeloma cell lines against the NCATS MIPE library collection: U266_ATCC cell viability assay (AID 1919864); note: nearly all actives have a fitted effect of over 35% in size
In short: as §1

[16] = Quantitative High-Throughput drug screen in 47 multiple myeloma cell lines against the NCATS MIPE library collection: UTMC2_PLB cell viability assay (AID 1919868); settings: CellTiter-Glo ATP luminescence, 48 h; viability (% of DMSO control): at 45.8 µM; note: nearly all actives have a fitted effect of over 55% in size
In short: as §1

[17] = Quantitative High-Throughput drug screen in 47 multiple myeloma cell lines against the NCATS MIPE library collection: PE2_PLB cell viability assay (AID 1919869); note: nearly all actives have a fitted effect of over 35% in size
In short: as §1

[18] = Quantitative High-Throughput drug screen in 47 multiple myeloma cell lines against the NCATS MIPE library collection: KMS28PE_JCRB cell viability assay (AID 1918983); note: nearly all actives have a fitted effect of over 35% in size
In short: as §1

[19] = Quantitative High-Throughput drug screen in 47 multiple myeloma cell lines against the NCATS MIPE library collection: XG6_PLB cell viability assay (AID 1919865); note: nearly all actives have a fitted effect of over 40% in size
In short: as §1

[20] = Quantitative High-Throughput drug screen in 47 multiple myeloma cell lines against the NCATS MIPE library collection: OCIMY5_PLB cell viability assay (AID 1918988); note: nearly all actives have a fitted effect of over 65% in size
In short: as §1
Potency is the fitted concentration of half-maximal effect.

COc1ccc(-c2coc3cc(O)cc(O)c3c2=O)cc1
inactive: Potency [1] | Potency [2] | Potency [3] | Potency [4] | Potency [5] | Potency [6] | Potency [7] | Potency [8] | Potency [9] | Potency [10] | Potency [11]

C=C1C(=O)OC2C=C(C)CCC=C(C)CCC12 (stereo unspecified)
inactive: Potency [16]
active: Potency [1] 16.6 µM | Potency [2] 20.9 µM | Potency [12] 23.5 µM | Potency [13] 29.6 µM | Potency [6] 14.8 µM | Potency [7] 4.69 µM | Potency [14] 29.6 µM | Potency [15] 20.9 µM | Potency [9] 16.6 µM | Potency [17] 16.6 µM | Potency [11] 18.7 µM

CCOC(=O)O[C@]1(C(=O)OCCl)CC[C@@H]2[C@H]3CCC4=CC(=O)C=C[C@]4(C)[C@@H]3[C@@H](O)C[C@@]21C
inactive: Potency [1] | Potency [2] | Potency [3] | Potency [4] | Potency [18] | Potency [13] | viability [14] 124% | Potency [19] | Potency [17] | Potency [11]

COc1cc(Nc2ncc(F)c(Nc3ccc4c(n3)NC(=O)C(C)(C)O4)n2)cc(OC)c1OC
active: Potency [1] 7.43 µM | Potency [2] 1.18 µM | Potency [3] 1.66 µM | Potency [4] 6.62 µM | Potency [6] 4.69 µM | Potency [7] 0.743 µM | Potency [20] 6.62 µM | Potency [8] 1.87 µM | Potency [19] 1.66 µM | Potency [10] 1.66 µM | Potency [16] 0.59 µM | Potency [17] 1.05 µM
inactive: Potency [12] | Potency [15]

Nc1ncnc2ccccc12
active: Potency [2] 26.4 µM | Potency [7] 14.8 µM | Potency [20] 26.4 µM | Potency [11] 20.9 µM
inactive: Potency [1] | Potency [3] | Potency [4] | Potency [5] | Potency [8] | Potency [15]

COc1ccc(-c2coc3cc(O)ccc3c2=O)cc1
active: Potency [1] 0.0059 µM
inactive: Potency [2] | Potency [3] | Potency [4] | Potency [5] | Potency [6] | Potency [7] | Potency [8] | Potency [15] | Potency [19] | Potency [9] | Potency [10] | Potency [17] | Potency [11]

O=C(Nc1ccccc1Br)N[C@@H]1CCN(c2ccc(C(F)(F)F)cn2)C1
active: Potency [19] 23.5 µM | Potency [10] 18.7 µM | Potency [17] 18.7 µM
inactive: Potency [1] | Potency [2] | Potency [3] | Potency [13] | Potency [6]

CC(C)C(C)C=CC(C)C1CCC2C3=CC=C4CC(O)CCC4(C)C3CCC21C (stereo unspecified)
inactive: Potency [1] | Potency [2] | Potency [3] | Potency [5] | Potency [13] | Potency [6] | Potency [8] | Potency [19] | Potency [16] | Potency [17] | Potency [11]
active: Potency [18] 16.6 µM | Potency [20] 23.5 µM

Cn1c(N2CCCCS2(=O)=O)nc(C(=O)NCc2ccc(F)cc2)c(O)c1=O
active: viability (% of DMSO control) [16] 149%
inactive: Potency [1] | Potency [2] | Potency [3] | Potency [12] | Potency [5] | Potency [18] | Potency [6] | Potency [8] | viability [14] 112% | Potency [19] | Potency [9] | Potency [17] | Potency [11]

O=C(Nc1ccccc1-c1cn2c(CN3CCNCC3)csc2n1)c1cnc2ccccc2n1
active: Potency [1] 9.35 µM | Potency [2] 7.43 µM | Potency [3] 16.6 µM | Potency [12] 23.5 µM | Potency [4] 20.9 µM | Potency [5] 23.5 µM | Potency [18] 23.5 µM | Potency [7] 9.35 µM | Potency [20] 8.33 µM | Potency [14] 4.69 µM | Potency [15] 11.8 µM | Potency [19] 9.35 µM | Potency [9] 7.43 µM | Potency [10] 9.35 µM | Potency [17] 8.33 µM | Potency [11] 10.5 µM

CN(C)c1cc(NC(=O)CNC(C)(C)C)c(O)c2c1C[C@@H]1C[C@H]3[C@H](N(C)C)C(=O)C(C(N)=O)=C(O)[C@@]3(O)C(=O)C1=C2O
active: Potency [1] 9.35 µM | Potency [4] 18.7 µM | Potency [16] 13.2 µM
inactive: Potency [2] | Potency [3] | Potency [12] | Potency [5] | Potency [18] | Potency [20] | Potency [15] | Potency [9] | Potency [17] | Potency [11]

CN(C)Cc1ccc(-c2nc3cccc4c3n2CCNC4=O)cc1
inactive: Potency [3]
active: Potency [1] 13.2 µM | Potency [12] 18.7 µM | Potency [4] 20.9 µM | Potency [5] 23.5 µM | Potency [13] 18.7 µM | Potency [7] 8.33 µM | Potency [20] 20.9 µM | Potency [19] 16.6 µM | Potency [10] 14.8 µM | Potency [17] 20.9 µM | Potency [11] 14.8 µM

CCOC1OC(=O)C[C@H]1NC(=O)[C@@H]1CCCN1C(=O)[C@@H](NC(=O)c1ccc(N)c(Cl)c1)C(C)(C)C (stereo partly specified)
active: Potency [12] 26.4 µM | viability (% of DMSO) [7] 164%
inactive: Potency [1] | Potency [2] | Potency [3] | Potency [4] | Potency [5] | Potency [6] | Potency [20] | Potency [8] | viability [14] 129% | Potency [19] | Potency [17] | Potency [11]
